# Measured values: the supplement of paper PMC6555819
# Columns and labels:
# Assay in all cases: PBM binding z-score (relative to random genomic background probes); higher = stronger binding; sequences stand for … in GC…GCGATTGACAGCGTAGAATGAAGG
# [1] = system: FXR:RXRa (NR concentration 270 nM, RXRa partner concentration 90 nM)
# Outline: (§1)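 Random background probes are the reference for binding z-scores. These scores derive from regression-normalized fluorescence on custom Agilent 4×180K protein-binding microarrays incubated 1 h with ligand-free nuclear receptor dimers. Binding was detected with antibodies against each partner (one per run).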
# [2] = system: LXRa:RXRa (NR concentration 270 nM, RXRa partner concentration 90 nM)
# Outline: as §1
# [3] = system: LXRa homodimer (NR concentration 270 nM)
# Outline: as §1
# [4] = system: LXRb:RXRa (NR concentration 270 nM, RXRa partner concentration 90 nM)
# Outline: as §1
# [5] = system: LXRb homodimer (NR concentration 270 nM)
# Outline: as §1
# [6] = system: PPARa:RXRa (NR concentration 270 nM, RXRa partner concentration 90 nM)
# Outline: as §1
# [7] = system: PPARg:RXRa (NR concentration 180 nM, RXRa partner concentration 90 nM)
# Outline: as §1
# [8] = system: PPARg:RXRa 270nM:90nM, anti-RXR (NR concentration 270 nM, RXRa partner concentration 90 nM)
# Outline: as §1
# [9] = system: PPARg:RXRa 30nM:10nM, anti-RXR (NR concentration 30 nM, RXRa partner concentration 10 nM)
# Outline: as §1
# [10] = system: PPARg:RXRa 90nM:30nM, anti-RXR (NR concentration 90 nM, RXRa partner concentration 30 nM)
# Outline: as §1
Sequence,PBM binding z-score [1],PBM binding z-score [2],PBM binding z-score [3],PBM binding z-score [4],PBM binding z-score [5],PBM binding z-score [6],PBM binding z-score [7],PBM binding z-score [8],PBM binding z-score [9],PBM binding z-score [10]
AGTCAAAGTTCACTACGTAACGTAAGATTCAGCT,5.22,4.81,2.75,3.23,1.32,3.94,5.52,5.28,2.81,4.64
GCTAGTTGGTCAGTAAAAGGTCAAACACCGGTCG,3.88,5.14,6.12,4.91,1.54,4.71,2.68,4.45,2.84,4.37
ACTTACGGGTCAACGCGGTTATAGCACGCGTATA,6.63,4.76,0.698,4.08,0.727,5.52,4.9,5.47,1.84,4.14
GGAACGAGGGCATTCGCGTTGATAGCATGGCGAT,0.794,1.04,-0.65,0.18,-0.618,1.5,0.776,0.655,-0.361,0.136
TCTAGTTGGTCAAAGGTCACACAATCGAAATGCG,5.53,5.9,3.73,5.66,2.13,6.6,11.8,9.87,11.7,11.4
ACTAGCAGGCCAAGGGTCACTCGAGATTAGTCCG,2.44,2.89,0.209,2.6,-0.293,4.51,7.9,7.44,6.36,8.11
CGACCAAGGTCAGAGAGGTCAGTGAATGCCGAGT,6,4.97,2.61,4.23,-0.0164,4.64,3.68,4.21,1.11,2.69
TCTTGTAGATCAATAGAGGTTAAGAGAGTGCGCT,1.02,3.23,0.39,1.56,-0.263,1.97,0.0918,1.53,2.37,2.22
GCATATAGGTAATACAAGGTGGAAGTCCGATTGT,0.184,0.265,-0.224,-0.272,-0.619,0.775,0.978,0.953,0.435,0.586
CCTACTGGGCCTAAAAGGTCATTGATGCCGATAA,4.02,4.65,4.1,4.61,0.491,4.78,1.7,3.24,0.898,2.38
CAACCTAGGTCAGGGCCAGTATAGGAGGAACGTT,2.3,1.36,-0.178,0.897,-0.856,2.5,1.79,1.74,0.0391,0.938
TAGCCTAGGTCATGGGGCCAGTATAGTACGCATC,4.54,3.52,0.182,2.77,0.0614,4.31,3.62,3.29,0.919,2.66
TAGCCTAGGTCAGATCGGCCCAGTATACGCTATA,1.44,1.09,-0.637,0.955,-0.183,1.87,1.07,0.986,-0.286,0.142
CCTACTGGGCCATCAGGTCATTTATATCAACGTT,1.48,1.03,1.99,1.81,0.176,2.79,2.76,3.29,1.06,2.57
TCATATAGGTAATACAGGTGAATGTCGGCATCTA,1.12,1.39,0.495,0.986,0.337,1.84,1.73,2.58,4.19,3.28
TGAATGAGGCTAAAGATCAGGGAACGTGGCGTCG,-0.481,-0.541,-0.699,-0.926,-0.646,1.97,2.96,4.9,3.03,4.67
CCTCGGAGGACAGGAGGTCAGAGCTGTCCGCTTT,1.56,1.79,0.686,1.2,-0.929,1.96,-0.08,0.65,-0.913,-0.13
AGTCAAAGATCAGGACGAGGTAACGTAAAGCACG,0.107,-0.519,-0.426,-0.362,-0.522,0.273,1.18,0.619,0.0734,0.677
GATACAGGGACAAGGCCAGAGTACGCGTATTGAT,-0.342,-0.63,-0.318,-0.797,-0.748,-0.534,0.946,0.318,0.00447,-0.175
CCTAGTTGGTCAAGGTTACACACGCTATAGGTAC,1.22,1.09,0.67,1.4,0.618,1.79,1.82,2.2,0.763,1.81
TCATATAGGTAAAGGTGAATGTCGAACGATATGA,0.972,1.33,-0.151,1.19,-0.0794,2.99,4.24,4.23,4.36,4.59
TGAATGAGTTTAAAGATCAGGGAACGTGGCGTCG,-0.0413,0.111,-0.578,-0.0738,0.209,0.791,0.824,1.77,1.35,1.46
TAGCCTAGGTCTGATCGGGCCAGTATACGCTATA,-0.28,-0.943,-0.639,-0.94,-1.01,-0.144,0.0558,-0.669,-0.329,-0.45
CCGAGTAGGTTATGGGGCATTCACGCAACGGTGA,0.165,0.583,-0.0835,0.908,0.284,2.27,3.48,4.67,2.32,4.69
